The campaign covered roughly 310,000 compounds. About 11,000 (3.5%) were called active. Another 8% or so got no clear call; they are omitted. The call rests on the fitted dose curve; in most records, active means well fitted inhibition curve with a large enough effect; inconclusive means small, poorly fitted or top-dose-only effect, or effect the other way; inactive means flat fitted curve, though single readings scatter. The list comes from a sample in which actives are over-represented; it also holds similar structures and randomly drawn compounds. Where a call stands in place of a potency, no number is given.
Potency means the concentration at half of the fitted maximal effect.

The nature of the assay: VP16 counterscreen qHTS for inhibitors of ROR gamma transcriptional activity.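 Further: Gal4-VP16 expression switched on by copper sulfate through the metallothionein promoter; nearly all actives have a fitted effect of over 50% in size.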 Particulars: Drosophila S2 Gal4-VP16 UAS-luciferase, luminescence, 20 h; series mostly up to 53.6 µM. Background: A counterscreen serves to expose hits that act by an unwanted route or on another target.
`O=C(NCCc1ccccc1Cl)C1CCC(=O)N(CCCc2ccccc2)C1` (configuration not stated): the Potency entry was “inactive”.

As to `CCOc1ccccc1NC(=O)C12CC3CC(C1)CC(c1ccc(C)cc1)(C3)C2`, the Potency entry is “inactive”. In the case of `COc1ccc(N(CC(=O)NCc2ccc(F)cc2)C(=O)CCC(=O)Nc2nccs2)cc1` it was “inactive”; in that of `N#Cc1ccc(C(=O)Nc2nc(-c3cccs3)c(C(=O)C(F)(F)F)s2)cc1`, 3.16 µM (active). In the case of `Oc1ccccc1C=NC1CCCCC1N=Cc1ccccc1O` (configuration not stated) it was “inactive”. In the case of `Cn1c(=O)c2c(nc(NCc3ccccc3)n2CC(N)=O)n(C)c1=O` it was “inactive”.

As to `CCCCC(=O)NCc1ccc(F)cc1`, the Potency result is “inactive”.

As to `COc1cccc(NC(=O)CC2C(=O)NCCN2C(=S)Nc2ccc(F)cc2)c1` (configuration not stated), the Potency result was “inactive”. In the case of `CCCN1CCC(=O)N(C(CSc2ccc(OC)cc2)Cc2ccccc2)CC1` (configuration not stated) it was “inactive”; in that of `O=C(CSc1ccc(-c2ccc(Br)cc2)nn1)NCC1CCCO1` (configuration not stated), “inactive”. In the case of `O=c1oc2ccccc2cc1-c1csc(Nc2ccc(O)cc2)n1` it was “inactive”; in that of `COc1cc(NC(=O)C2=CC(c3ccc(C)cc3)=NS(=O)(=O)N2C)cc(OC)c1OC`, “inactive”; in that of `COCCN(C(=O)CCC(=O)Nc1nccs1)C(C(=O)NCCC(C)C)c1ccc(F)cc1` (configuration not stated), 3.55 µM (active). In the case of `CC1CN(C(=O)CCC(=O)NCCCN2CCC(Cc3ccccc3)CC2)c2cc(Cl)ccc2O1` (configuration not stated) it was “inactive”; in that of `O=C(N/N=C/c1c[nH]c2ccccc12)c1cc2ccccc2o1`, “inactive”.

For `O=C(Nc1cc2ccccc2oc1=O)C1CCCCC1`, the Potency entry is “inactive”. Consider `COCCNC(=O)COc1ccc(N(C)S(=O)(=O)c2ccc3ccccc3c2)cc1`, for which the Potency result is “inactive”. In the case of `Cc1ccc(-c2csc(NNC(=O)c3ccccc3)n2)cc1` it was 7.08 µM (active); in that of `CCn1c(O)c(N=NC(=O)c2cccc(S(=O)(=O)N3CCCCC3)c2)c2ccccc21`, “inactive”; in that of `COc1ccc(-c2cn3ccc(C)cc3n2)cc1`, 5.01 µM (active). In the case of `Cc1cnc(C(=O)Oc2cccc(Cl)c2Cl)cn1` it was “inactive”; in that of `Cc1cc(Cl)c2oc(C(=O)N(C)C(C)c3ccccn3)c(C)c2c1` (configuration not stated), “inactive”; in that of `N#CCC(=O)NC1CCC(CC2CCC(NC(=O)CC#N)CC2)CC1` (configuration not stated), “inactive”. In the case of `Cc1ccc(Oc2cc(NC(=O)CCCn3nc(C)c([N+](=O)[O-])c3C)cc([N+](=O)[O-])c2)cc1` it was 1 µM (active); in that of `COc1ccc(C2CC(c3ccccc3)Nc3ncnn32)cc1` (configuration not stated), “inactive”. `COc1ccc2oc(C(=O)NCc3ccco3)c(C)c2c1`: the Potency entry is “inactive”.

For `Fc1ccccc1Cn1cnc(NC(=S)NCCc2ccccc2)n1`, the Potency entry is “inactive”. Regarding `CC1CCCC(C)N1C(=O)CSc1nnnn1C1CCCC1` (configuration not stated), the Potency result is “inactive”.

Regarding `CC(C)c1ccc(NC2CCCN(C(=O)c3ccncc3)C2)cc1` (configuration not stated), the Potency was 1.58 µM (active). In the case of `Cc1ccc(-c2csc(-c3c[nH]c4ccccc34)n2)cc1` it was “inactive”; in that of `NCCCCCC(=O)N/N=C/c1ccc2nccnc2c1`, “inactive”. In the case of `Cc1cc(C(=O)NCCc2ccc(Cl)cc2)c(C)o1` it was “inactive”; in that of `O=C(NCCS(=O)(=O)N1CCN(c2ccccc2F)CC1)c1ccc(Br)o1`, “inactive”. In the case of `Cc1nc(Cl)cc(N/N=C/c2ccccc2)n1` it was “inactive”; in that of `COc1ccc(-c2cc(=O)oc3cc(OC(C)C(=O)Nc4ccc(CN5CCOCC5)cc4)ccc23)cc1` (configuration not stated), “inactive”; in that of `CC(c1ccccn1)N(C)C(=O)c1ccc2nc(Cc3cccc(Cl)c3)oc2c1` (configuration not stated), “inactive”. Take `Cc1ccc(N=Nc2c(C)[nH]n(-c3ccccc3)c2=O)cc1`: the Potency result was “inactive”.

Regarding `O=C(C1CC(=O)N(C2CCCCC2)C1)N1CCN(c2ccccc2)CC1` (configuration not stated), the Potency entry was “inactive”. In the case of `CCOCC(=O)Nc1sc2c(c1C(=O)OCC)CCCC2` it was “inactive”. As for `NC(=O)c1oc2ccccc2c1NC(=O)Cc1ccccc1`, the Potency entry is “inactive”. As to `CC1CCN(c2ccc(C(=O)Nc3nnc(C4CC4)s3)cc2[N+](=O)[O-])CC1`, the Potency is 17.8 µM (active). In the case of `N#Cc1cccc(NC(=O)COC(=O)c2ccccc2C(=O)c2ccc(Cl)c([N+](=O)[O-])c2)c1` it was 7.08 µM (active); in that of `Cc1cc(S(=O)(=O)NCc2ccccn2)c(Cl)cc1Cl`, 5.62 µM (active); in that of `Cc1nn(-c2ccccc2)c(Cl)c1/C=N/NC(=O)c1nn(C)cc1[N+](=O)[O-]`, “inactive”. In the case of `CCOC(=O)C1CCCN(CCSc2ccc(C)cc2)C1` (configuration not stated) it was “inactive”. In the case of `COc1nc(-c2ccc(Cl)cc2)ccc1-c1noc(-c2cccs2)n1` it was “inactive”.

Regarding `COc1ccccc1NC(=O)CN(c1ccccc1OC)S(=O)(=O)c1ccccc1`, the Potency entry is “inactive”. In the case of `COc1ccc(CNC(=O)c2cc(C(=O)C3CC3)c[nH]2)cc1` it was 22.4 µM (active); in that of `Nc1nnn(CC(=O)N/N=C/c2ccc(O)cc2)n1`, “inactive”; in that of `CCc1ccc(CNC(=O)C2CCCN(c3nc4ccccc4o3)C2)cc1` (configuration not stated), “inactive”. In the case of `Cc1ccc(OCC(=O)Nn2cnc3ccccc32)cc1` it was “inactive”; in that of `FC(F)(F)c1nnc2c3ccccc3c(Cl)nn12`, “inactive”. In the case of `CCc1ccc(-c2nnn(Cc3nc4ccccc4s3)n2)cc1` it was 10 µM (active).

Consider `Cc1cccc(OC(C)C(=O)N2CCc3ccccc3C2)c1` (configuration not stated), for which the Potency entry is “inactive”. `CCOc1ccccc1/C=N/NC(=O)CNC(=O)COc1ccccc1`: the Potency entry is “inactive”.

In the case of `O=C(CCl)NNc1nc(-c2ccccc2)c2cc(Cl)ccc2n1`, the Potency was 17.8 µM (active). In the case of `O=C(NCCc1cccc(F)c1)C1CCCN(c2nc3ccccc3s2)C1` (configuration not stated) it was “inactive”; in that of `COc1cc(/C=C(\C#N)c2nc3ccccc3[nH]2)ccc1O`, “inactive”; in that of `CCc1ccc(NC(=O)CCNS(=O)(=O)c2cccs2)cc1`, “inactive”. In the case of `Cc1ccsc1C(=O)OCC(=O)c1cc(C)n(CC2CCCO2)c1C` (configuration not stated) it was 7.08 µM (active); in that of `C/C(=N\OCC(=O)O)c1ccc(Cl)cc1`, “inactive”; in that of `COc1cccc(N2CCN(c3ccc4nnc(CCC(=O)N5CCN(C)CC5)n4n3)CC2)c1`, “inactive”.

Source of the values: PubChem BioAssay AID2546 (National Center for Advancing Translational Sciences (NCATS), 2010).
